# Source: PubChem BioAssay (several laboratories)
# Bim-Bfl-1: inhibitors of Bim-Bfl-1 interaction, human; Q16548; Bead-based flow cytometry, Bim-Bfl-1 binding inhibition; inhibition, % at 10 µM; actives 0.12% (n = 190,000); AID 1008;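 further: 0% = wells without compound plus tracer and 100% = blocker peptide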
# Bcl-W Bim block: inhibitors of Bim-Bcl-W interaction, human; Q92843; bead-based flow cytometry, Bim peptide-Bcl-W binding; inhibition, % at 10 µM; actives 0.02% (n = 190,000); AID 952;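 further: 0% = bound tracer without compound and 100% = peptide blocker; higher means less fluorescent Bim peptide bound to Bcl-W beads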
# Target sequence (Q92843 whole entry, looked up): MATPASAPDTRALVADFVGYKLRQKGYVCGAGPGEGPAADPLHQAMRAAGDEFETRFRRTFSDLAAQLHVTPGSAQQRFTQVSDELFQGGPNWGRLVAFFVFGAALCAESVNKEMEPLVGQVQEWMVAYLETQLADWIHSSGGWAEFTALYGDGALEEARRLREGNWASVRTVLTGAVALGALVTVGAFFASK
# Bim-Bcl-2: inhibitors of Bim-Bcl-2 interaction, human; P10415; Bead-based flow cytometry, Bim peptide-Bcl-2 binding; inhibition, % at 10 µM; actives 0.06% (n = 190,000); AID 950; in the data active means inhibition above about 40%;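 further: 0% = no compound wells with probe peptide and 100% = reference peptide inhibitor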
# Pf gamet viab: P. falciparum stage V gametocyte viability inhibition; P. falciparum stage V gametocytes, ATP luminescence, 24 h; inhibition, % at 10.9 µM; actives 0.065% (n = 150,000);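 active means inhibition above the mean plus 3 SD of compounds within the control limits, set per campaign, cut at about 38% in these data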;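 further: 0% = DMSO wells and 100% = medium only without gametocytes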
# Bim-Bcl-XL: human Bim-Bcl-XL interaction inhibition; Q07817; Bim peptide-Bcl-XL binding, bead flow cytometry, fluorescence; inhibition, % at 10 µM; actives 0.04% (n = 190,000)
# Bim-Bcl-B: human Bim-Bcl-B interaction inhibition; inhibition, % at 10 µM; AID 951; bead-based flow cytometry, Bim peptide-Bcl-B binding; actives 0.073% (n = 190,000);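 further: 0% = tracer peptide without compound and 100% = reference inhibitor peptide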
# Target sequence (Q9HD36 whole entry, looked up): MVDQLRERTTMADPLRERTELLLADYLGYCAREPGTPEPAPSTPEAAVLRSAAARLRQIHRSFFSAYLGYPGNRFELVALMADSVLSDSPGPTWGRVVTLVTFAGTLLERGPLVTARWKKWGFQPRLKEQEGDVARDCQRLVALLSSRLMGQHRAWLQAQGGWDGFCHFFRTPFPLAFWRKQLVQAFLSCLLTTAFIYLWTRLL
# Starred values were filed as active, the others as inactive; u = inconclusive; x = not tested or not shown. Only some compounds are listed: those with a hit (about 0.2% of all), similar ones and a draw of the others. Unless noted, no stated cut-off is given here; in the data, active means inhibition above about 40%.
SMILES,Bim-Bfl-1,Bcl-W Bim block,Bim-Bcl-2,Pf gamet viab,Bim-Bcl-XL,Bim-Bcl-B
CN(C)CCNC(=O)C(=O)C1C(=O)Nc2ccccc21 (configuration not stated),52*,-6,78*,20,0,70*
N#Cc1c(N)n(-c2ccc(O)cc2)c2nc3ccccc3nc12,7,4,4,38*,2,10
Nc1c(C(=O)NCC2CCCO2)sc2nc3c(c(-c4ccco4)c12)CC/C3=C\c1ccco1 (configuration not stated),38,33,65*,0,37,52*
Clc1cccc(Cl)c1CNc1ccc(N2CCCC2)cc1,59*,25,21,-22,4,2
CCOc1ccc(/C=C/C(=O)c2cc(Br)ccc(=O)c2O)cc1,42*,21,28,0,21,-13
C1=CC2c3ccccc3NC(c3ccncc3)C2C1 (configuration not stated),55*,14,18,-14,8,9
CCOc1ccc(N(CC(=O)N2CCC(Cc3ccccc3)CC2)S(C)(=O)=O)cc1,-6,-1,-2,28,-4,-2
CC(C)c1ccc(C2CC(c3ccc(Br)cc3)=NN2C(N)=S)cc1 (configuration not stated),-2,-3,-1,4,-3,66*
NC(=O)c1c(NC(=O)C2CCCO2)sc2c1CCCC2 (configuration not stated),39,32,30,14,42*,28
CC(CCc1ccccc1)NC(=O)C1CCN(S(=O)(=O)N2CCCCC2)CC1 (configuration not stated),38,25,28,x,41*,25
O=C(c1ccccc1NS(=O)(=O)c1ccc(F)cc1)N1CCCC1,-16,-1,-14,24,-13,-9
Cc1ccc(Nc2nc(-c3c(C)nc4ncccn34)cs2)cc1,-1,16,-5,-16,13,6
O=C1Nc2ccc([N+](=O)[O-])cc2OC1CCN1CCN(Cc2ccccc2)CC1 (configuration not stated),-6,0,0,3,-1,-3
CCN(CC)S(=O)(=O)c1ccc(Cl)c(NC(=O)COC(=O)c2ccc(O)cc2)c1,0,-1,-3,-3,-2,-5
COc1cc(CNCc2ccc(SC)cc2)cc(OC)c1,-3,-9,-1,-11,-17,-14
S=c1[nH]cnc2scc(-c3ccc(Br)cc3)c12,-6,-4,-3,-9,-9,-8
CCc1sc(C(=O)NCCCn2ccnc2)cc1Br,x,x,x,-1,x,x
CC(=O)c1ccc(Nc2ccc(-c3ccccc3F)nn2)cc1,-1,3,1,-20,0,-3
O=C(Nn1c(C2CCCCC2)nc2ccccc2c1=O)c1ccc([N+](=O)[O-])cc1,-11,0,-1,42*,1,0
C/C(=N/NC(=O)Cc1cccn1C)c1ccccc1,9,7,4,x,4,0
O=C1NC2=C(C(=O)OC2)C(c2ccc(OC(F)(F)F)cc2)N1 (configuration not stated),x,x,x,2,x,x
O=C1N=C(N2CCOCC2)S/C1=C/c1ccc(-c2ccc(F)cc2)o1,7,2,3,0,0,-2
C/C(=N/NC(=O)c1cccs1)c1c(C)[nH]n(-c2nc3ccccc3s2)c1=O,-1,7,0,56*,8,15
CC1CCCCC12NC(=S)N(c1ccccc1)N2 (configuration not stated),x,x,x,-3,x,x
NC(=O)CN1CCN(S(=O)(=O)c2ccc(Br)cc2)CC1,-6,-1,-4,16,-5,-5
SMILES,Bim-Bfl-1,Bcl-W Bim block,Bim-Bcl-2,Pf gamet viab,Bim-Bcl-XL,Bim-Bcl-B
COC(=O)C(C(C)=O)C1=C/C(=N\S(=O)(=O)c2ccc(C)cc2)c2ccccc2C1=O (configuration not stated),-9,1,-6,x,-6,-6
CCN1/C(=C/C=C/c2oc3ccc(-c4ccccc4)cc3[n+]2CC)Oc2ccc(-c3ccccc3)cc21,x,x,u,0,x,x
CCOC(=O)c1c(NC(=O)C2CCCO2)sc2c1CCC2 (configuration not stated),-12,-1,-8,x,-8,-9
COc1ccc(/C=N/N2C(=O)c3ccccc3C2=O)cc1,-2,-2,-3,57*,-6,-3
CC(C(=O)Nc1ccccc1C(=O)O)n1c(C(F)(F)F)nc2ccccc21 (configuration not stated),-6,-1,-6,-31,-5,-2
CN(CCCOc1ccccc1F)Cc1ccccc1,x,x,x,-15,x,x
CCN1/C(=C/c2ccc3cc(C)ccc3[n+]2CC)Sc2cc(C)c(C)cc21,39,14,40*,1,19,-26
CCc1cccc(CC)c1NC(=S)N1CCn2cccc2C1c1cccnc1 (configuration not stated),25,20,21,x,27,49*
Cc1nnc(NC(=O)c2ccc(S(=O)(=O)N3CCc4ccccc4C3)cc2)o1,-4,-4,-5,49*,-2,-8
N#CC1=C(N)N(c2ccc(Oc3ccccc3)cc2)C(=O)C1,-10,-2,-8,x,-10,-5
O=C(Nc1ccc(N2CCOCC2)cc1)c1ccc2nc(-c3ccco3)c(-c3ccco3)nc2c1,11,4,3,27,1,0
CCC(/C=C1\Sc2ccc(OC)cc2N1CC)=C\c1sc2ccc(OC)cc2[n+]1CCCS(=O)(=O)[O-],-1,1,5,0,3,4
Cc1nc2ncccn2c1-c1csc(Nc2ccc(O)cc2)n1,19,35,13,-1,62*,33
CCN=c1scc(C)n1/N=C/c1ccc(O)c(O)c1O,51*,21,19,24,8,-2
C/C(CCC(C)C)=N\Nc1cc(C)c2ccccc2n1,-6,-2,-4,x,-6,-6
Cc1ccc(OCc2cnc(Cl)s2)c(C)c1,-4,0,-2,-5,-1,-2
CCOc1ccccc1N1CCN(C(=O)c2ccc3[nH]c4c(c3c2)CCCC4)CC1,-1,-2,1,44*,-2,-7
COc1cc2[nH]c(=S)nc(NCCc3ccc(S(N)(=O)=O)cc3)c2cc1OC,12,39,19,-4,55*,31
COc1ccc(-c2nc(NC(=O)Cn3cnnn3)sc2C)cc1,-2,0,2,-2,-2,-3
O=C(Nc1ccc2nc(-c3ccco3)c(-c3ccco3)nc2c1)N1CCN(c2ccccn2)CC1,53*,28,25,4,12,1
COc1cc2[nH]c(=S)nc(NCCc3ccc(C)cc3)c2cc1OC,3,20,4,x,32,0
O=C(CSc1nnc(-c2ccc(F)cc2)o1)NC1CCCCC1,-6,-5,-5,43*,-2,-5
Cc1ccc(Cc2nnc3n(-c4cccc(C)c4)nc(C(=O)c4ccccc4)n3c2=O)cc1,2,-6,15,7,-5,-3
CC(=O)c1ccc(NC(=O)c2ccc3nc(-c4ccco4)c(-c4ccco4)nc3c2)cc1,51*,23,25,x,2,5
CCN=c1scc(C)n1/N=C/c1cc(Br)c(O)c(Br)c1,-5,-3,-2,-4,-2,-5
COc1ccc(CCc2nnc(NS(C)(=O)=O)s2)cc1,x,x,x,-17,x,x
